Compounds without any hit were thinned out: in the full panel of roughly 83,000, 20% have a hit.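 Method: cells in 96-well plates; compound added at one concentration; 48 h incubation; percent growth measured; values under 10 scored active.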 Unmarked numbers belong to inactive results. The source made the active and inactive calls.

The results in this text go back to PubChem BioAssay (NCI).

The test deals with COLO 205 colon. The test can be described thus: NCI-60 one-dose screen, 48 h (100 = growth as untreated, 0 = no growth, -100 = all killed). The following applies: 10 µM unless noted.
Turning to `COc1cc(-c2nc(C(=O)NCC(=O)NO)nn2-c2ccc(Cl)cc2)cc(OC)c1OC`, the growth is 103%.

Regarding `C=C1C(=O)O[C@H]2[C@H]1CC/C(C=Nc1ccc(C(F)(F)F)cc1N)=C\CC[C@@]1(C)O[C@@H]21`, the growth was -74.3% (active).

As for `CSc1nc(NCCO)c(C#N)c(-c2cccc([N+](=O)[O-])c2)n1`, the growth was 116%.

Regarding `Cn1c(=O)[nH]c(=O)c2nc(CCC(=O)NCCC(=O)O)c(=O)[nH]c21`, the growth was 109%.

As for `C=CC(=O)Nc1cccc(-c2nc(SC)nc(Nc3ccccc3OC)c2C#N)c1`, the growth is 60.9%.

With `CC1=C[C@H]2c3c(c(O)c(O)c4oc5c(C)cccc5c(=O)c34)[C@H](c3cc(O)c(O)c4oc5c(C)cccc5c(=O)c34)[C@H]2C(C)(C)C1`, the growth was 16.3%.

As for `COc1ccc(/C=C(\C#N)C(=O)Nc2cccc(Nc3nc(SC)nc(-c4cccc([N+](=O)[O-])c4)c3C#N)c2)cc1OC`, the growth was 112%.

With `CCN(CC)c1ccc(/C=N\NC(=O)/C=C/C=C/c2ccc3c(c2)OCO3)c(O)c1`, the growth was 39.9%.

As for `CC(C)(C)c1cc(/C=N\NC(=O)/C=C/C=C/c2ccc3c(c2)OCO3)c(O)c(C(C)(C)C)c1`, the growth was 94%.

Take `CN(C)CCCNc1c2ccccc2nc2ccccc12`: the growth is 100%.

Take `CN1CCN(c2nc(NCCCCNc3ccnc4cc(Cl)ccc34)c3ccccc3n2)CC1`: the growth was -2.21% (active).

Regarding `COc1cc2c(cc1-c1c(C)noc1C)ncc1nc(C3CCOCC3)n([C@@H](C)COC(F)F)c12`, the growth is 26.9%.
